# Measured values as given in PubChem BioAssay AID492962 (National Center for Advancing Translational Sciences (NCATS), 2010).
# Active and inactive are the calls of the source. How the calls were made is not given here.
# Test: Mouse Th1 T cell differentiation assay for inhibitors of ROR gamma transcriptional activity
# Settings: mouse naive CD4 T cells, Th1 IFN-g flow cytometry; activity: at 30 µM, hits give high values unless noted; outcome: at 3 µM unless noted
# Description: NIH Molecular Libraries Probe Production Network [MLPCN] NIH Chemical Genomics Center [NCGC] MLPCN Grant: R03 DA026211-01 Assay Provider: Dan Littman, New York University Keywords: NIH Roadmap, MLPCN, MLI, MLSMR, qHTS, NCGC, qHTS, nuclear hormone receptor, retinoic acid-related orphan receptor, ROR gamma Assay Overview: The retinoic acid-related orphan receptor (ROR) gamma is a transcription factor that has a central role in the differentiation of Th17 cells, a subset of T helper cells that secrete the inflammatory cytokines IL-17a, IL-17f, and IL-22. Th17 cells have been implicated in graft versus host disease, autoimmune disease and asthma. ROR gamma is induced in naive T helper cells in the presence of TGF-beta combined with IL-6, IL-21, or IL-23, and thereafter directs the expression of the Th17 lineage cytokines. To confirm the selectivity of ROR gamma inhibitors, compounds with strong inhibitory activities on Th17 cells were tested in a mouse Th1 T cell differentiation assay. T cells differentiate into Th1 cells in the presence of IL-12 and IL-2. […] Th1 differentiation was tracked by the induction of interferon gamma (IFN-g) expression as measured by an anti-IFN-g antibody using flow cytometry.
# Assay Protocol Summary: Cells from lymph nodes and spleens derived from six to eight week old IL17a-GFP mice (Biocytogen LLC) were used for T cell purification. B220- cells were isolated on an autoMACS Pro with bead depletion of B220+ cells (Miltenyi). Naive CD4+ T cell were further purified as TCRb+CD8- DAPI- CD19- CD4+CD25- CD62L+CD44low/Int by cell sorting on a FACSAria (BD). Cells were cultivated in an incubator at 37 C and 5% CO2 in RPMI 1640 medium (Invitrogen) supplemented with 10% (vol/vol) heat-inactivated FBS (Hyclone), penicillin-streptomycin, 2 mM glutamine and 0.1 mM nonessential amino acids. Cells were seeded on day 0 at a density of 0.4E5 cells per ml in 96-well plates coated with anti-CD3e (5 ug/ml) and anti-CD28 (10 ug/ml). Cells were cultured for 4~5 days in Th1 [IL-12 (10 ng/ml), IL-2 (100 U/ml), anti-IL-4] condition. […]
SMILES,outcome,activity
COc1cc(O)c(C(CC(=O)N2CC(C)CC(C)C2)c2ccc3c(c2)OCO3)c(OC)c1 (stereo not drawn),inactive,–
CC1CCCN(C(=O)CC(c2ccc3c(c2)OCO3)c2ccc3ccccc3c2O)C1 (stereo not drawn),–,"32.5% [at 25 µM, hits give high values] (inactive)"
COc1cc(O)c(C(CC(=O)N2CCCC(C)C2)c2ccccc2OC)c(OC)c1 (stereo not drawn),–,46.1% (inactive)
